This passage reports z-score results from PubChem BioAssay AID1508600 (Functional Genomics Laboratory (NCATS/FGL), 2020).

In all, about 53,000 sequences went through this assay and about 3,700 (7%) were called active. Only a selection was taken, and actives are over-represented in it overall. Values without a mark were called inactive.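 The calls were made as follows: active = gene knockdowns whose robust z-score for IL-1 alpha signal is at least 2 or at most -2, so actives lie on both sides; inactive = the rest.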

The assay can be described thus: Components of the Cytosolic LPS Sensing Pathway: Gene Identification via Genome-wide siRNA Screen.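 Also: robust z of the log signal after scaling to non-targeting control siRNA wells of the plate.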 As to conditions: RAW264.7 macrophages, IL-1a HTRF, actives lie on both sides, screened at 100 nM (by protocol), cells primed 5 h with Pam3CSK4 first. The procedure, abridged: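 Read-out: IL-1a HTRF on supernatant, divided by plate negative-control median ×100, log-transformed and converted to robust z-score. Cells were RAW264.7 given 100 nM siRNA, Pam3CSK4-primed 5 hours, then LipidA-transfected 24 hour.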
On the technique in general: In TR-FRET formats the signal depends on donor and acceptor labels being close together.
With GCUUUUUGAGUCUGAUUUATT against Dmgdh, the z-score was 0.413. Under GGUUGUAACAAACAUACUCTT against Sstr4 stands 2.99 (active); under CCUAUGUUUUAGCAAGCAGTT against Acyp2, 0.758; under CCCAAAGCCCUUUUAAACUTT against Hmbs, 0.301. Under CCUAAGGUCAAGAUAUAGCTT against Cep55 stands 0.121; under GGGAACAAGGAACUCAAAGTT against Cadm1, 1.69. The same measure for GGGAGUGCCUGGGUUUGUATT against Dusp28: 3.19 (active); for GGAAUUUGCUGCCCUCCUATT against Smad3: -0.206; for GCAGGAUUGCAUAUAUCGGTT against Cspg5: -0.672. For CGUGCUCAUUUAGGUUAUATT against Zfp57, the z-score is 1.15. Under GGCAUCAAGCACAAGAAAATT against Sys1 stands -1.16; under GGAGAAAUAUGUAUGUACATT against Ece2, 2.01 (active). Turning to GGAUAUUCAUGUUUCAUUGTT against Vipr2, the z-score was 0.836. CCCGGAUGAUGGAGAUAUUTT against Mnd1: the z-score was -1. Consider CCAUGAAAAACUUAGUGUGTT against Trim37, for which the z-score was 0.682.

Turning to GGAGAUUCAUCGCUACCUUTT against Ccna1, the z-score is 2.46 (active). For CGAACCCUAGCGGAAAUUGTT against Nono, the z-score is -1.54.

Consider GGAAAGACAAAAUCUAUGATT against Peg3, for which the z-score is -0.777. In the case of GCCUGGAUUAUAGGAUCACTT against Tmem208, the z-score was -1.45. For the sequence GGUGCAUGCACUGAAGAAGTT against Mpv17, the z-score was 1.39. Under GCCUGACGAAGGUUUCUAUTT against Neo1 stands -0.114. For the sequence CCACUUCCAUAGAGAUUUUTT against Tmx3, the z-score is 2.93 (active). The same measure for CCCAGGGUACCUCACAUCUTT against Nrp1: -0.595; for CCAAUUACGAGACUCUCAUTT against Zfp786: -0.00661.

Regarding GGAAGUUUCUGGAAACACATT against Mbd3, the z-score is -0.487. Under GGAAAGUGAAAGUUAGUUUTT against Cbx6 stands 0.244; under GGUGGAUGCCUUGAAUAUGTT against 1700029P11Rik, -2.25 (active). GAUGUUCUUUGUCCACAUGTT against Olfr666: the z-score is -0.325. For the sequence GGAAGAGUGCGUUUACCUUTT against Rrp12, the z-score is 0.388. As to CCUUAGCAAUGGGAUUGAUTT against Rasl12, the z-score is 0.448.

GGACUUAUUAUGUGAGUGUTT against Ncbp2: the z-score was 0.555. Under “GGUAUGAAACCGUAUAAAUTT against Zfp60” stands 0.00529; under GGACGAGAUGAACAGCCUCTT against Chkb, 0.0671; under GCUUAGUCGGGAGAACUUUTT against Skp2, 0.81. With GGCAGUUAUUCAGAAUUGATT against Nfu1, the z-score is -2.2 (active).

Consider GCACCAAUUCCCUAACUGGTT against Fam102a, for which the z-score is 0.244. As to UCCAGAGGAUCCGCUGUGATT against Krt74, the z-score was -0.632. Turning to GGAACACAAAUUGUGCUUATT against Zfp462, the z-score is 0.199. Under “GGUUUGUUUUCAGAUGAAGTT against Washc2” stands 0.155; under GGCUCAAAGUCCUCAGAGCTT against Atp6v1e1, -2.15 (active); under GGACUCAAAACCAUUUACATT against Dram1, -1.13. Take CCCUUUAUUAUUCCACUGUTT against Olfr530: the z-score was -1.12. The same measure for GCAUUGUGAGACUAACGUGTT against Dusp7: 1.08; for AAUGCAAACAAUGCAAAUGTT against Mt2: -0.174. The same measure for GGACAUAUAUAGCAAGGAGTT against Polrmt: 1.07; for GGAGAGUAUCAGCAAUGAATT against Impg2: 1.02. Under GGAAGAACAAAAAACCAUGTT against Sf3b2 stands -2.14 (active); under GGGAUUUGUAUGAUGAUAATT against Sf3a3, -1.79; under CCAUAUACCCUUGAAUUCCTT against Tmem185b, 0.154. CCUGUAAGGUCUCUAGCAUTT against Exosc1: the z-score is 1.53. Under GGUGUUCGUCAUAUGGAAUTT against Tex46 stands 3.71 (active); under GGCUGUGCUACAGUUUCUCTT against Get4, -0.498. The same measure for GCUAACAGCAUCCUUUUUGTT against Vmn1r50: -0.843; for GGGAAGUUAUAAUGGAAGUTT against Rps15a: 2.46 (active).

As to GCGUAUUACACCCUUGGAATT against Terf1, the z-score is -0.462. Consider GGAAAUCAGAGAAUACUUCTT against Mfsd14b, for which the z-score was 2.04 (active). The same measure for GGCAAGGAUAAGACAGUAGTT against Hs3st3b1: -0.354; for GGAUAAAGAAGGACUCAAATT against Tpbpb: -2.16 (active). With GCGAUUUAUUGCCAAGCCCTT against Cers5, the z-score is 0.596.

On to GCUUUUCAUACCUGUUUCCTT against 9930111J21Rik2, for which the z-score is -0.227. The same measure for GGAUUCUGAAGUGUAAAGATT against Icos: -0.764; for GCAUAUCCUAAACACUGUUTT against Pqlc3: -0.966. The same measure for GGUACGAAGGAAAAUUUACTT against 2810407A14Rik: 2.72 (active); for GGAUGUGAAACAUGCUUUUTT against Olfr1030: 0.536; for GGGACAGUACAGAGUGCUGTT against Hmx1: 0.755.

As to GCUUCAAGCCAUCCGAAUATT against Cfap36, the z-score is 0.886. The same measure for GGGACAACACUCUUUUACUTT against Nab2: 0.696. For GGUUGUAGGAGAGGAAGCCTT against Apobr, the z-score is -0.572. Under GCUUCAGACGUAAUUUACUTT against Morc1 stands 0.751.
